Source: PubChem BioAssay (NCI)
The panel holds about 83,000 compounds, 20% with a hit somewhere; the sample as a whole holds those more often.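 Negative percent growth values reflect cell death: -40 means 40% of the cells present at the start died, and -100 means all died.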 Values without a mark were called inactive. Active and inactive are the calls of the source. Rule for the calls: active = growth percent below 10; inactive = the rest.

tested on: UO-31 renal; test: NCI-60 one-dose screen, 48 h (100 = growth as untreated, 0 = no growth, -100 = all killed); settings: 10 µM unless noted

SMILES | growth
Cn1cc(-c2cc3nc(-c4cn(C)c5ncccc45)cc(N)n3n2)c2cc(Cl)ccc21 | -87.5% (active)
CC12CC[C@@H]3[C@]4(C)COC(c5c(F)cccc5F)O[C@@H]4CC[C@@]3(C)[C@@H]1CC(C1=CCOC1=O)O2 (stereo partly drawn) | 76.4%
Cc1nc(Nc2ncc(C(=O)Nc3c(C)cccc3Cl)s2)cc(N2CCN(CCCNC(=O)COc3ccc(C4CCC(=O)NC4=O)cc3)CC2)n1 (stereo not drawn) | 38.4%
Cn1cc(NC(=O)c2cc(NC(=O)c3ccc(/C=C/c4ccccc4)cc3)cn2C)cc1C(=O)NCCCN1CCOCC1 | 61.6%
Cc1ccccc1[C@H]1C(C(=O)c2ccc(Cl)cc2)C2(N[C@@H]1c1ccccc1)C(=O)Nc1ccc(Br)cc12 (stereo partly drawn) | 14.1%
Brc1ccc(N/N=C/c2c[nH]c3ccc(Br)cc23)nc1 | -18.7% (active)
C=C1CCC2C3(C)COC(c4ccccc4)OC3CCC2(C)C1CC(Sc1ccccc1)C1=CCOC1=O (stereo not drawn) | 45.5%
Clc1cccc(N/N=C/c2c[nH]c3ccc(Br)cc23)n1 | 7.66% (active)
COc1c(F)ccc(C(=O)Nc2ccc3nc(NC(=O)C4CCCN(S(=O)(=O)c5cccc(C(F)(F)F)c5)C4)sc3c2)c1F (stereo not drawn) | 74.8%
O=c1oc2ccc(Br)cc2cc1C1=CSc2nc3sc4c(c3c(=O)n2N=C1)CCCC4 | 69.8%
CC(=O)/C=C/c1cccc2c1C(=O)NC(C)(c1cc3cc(Br)ccc3oc1=O)N2 (stereo not drawn) | 22%
O=c1[nH]c(=O)c2c(-c3cc4ccccc4oc3=O)ccnc2[nH]1 | 71.6%
O=C(/C=C/Nc1ccc2oc(=O)ccc2c1)c1cc2cc(Br)ccc2oc1=O | 81.4%
CC1(c2cc3cc(Cl)ccc3oc2=O)NC(=O)c2c(/C=C/C(=O)OC3CC4CCC3(C)C4(C)C)cccc2N1 (stereo not drawn) | 42.8%
COc1ccc(-c2ccnc(SCc3cc4ccccc4[nH]c3=O)n2)cc1OC | -73.4% (active)
CC12CC[C@@H]3[C@]4(C)COC(c5cn[nH]c5-c5cccc(Br)c5)O[C@@H]4CC[C@@]3(C)[C@@H]1CC(C1=CCOC1=O)O2 (stereo partly drawn) | 14.9%
O=C(c1ccc(OCCN2CCOCC2)cc1)C1[C@H](c2ccc(Cl)cc2)[C@@H](c2ccccc2)NC12C(=O)Nc1ccc(Br)cc12 (stereo partly drawn) | 15.1%
COc1ccc2c(c1)c(/C=N/Nc1ccc3ccccc3n1)cn2C | -31.3% (active)
CN(C)CCOc1ccc(C(=O)C2[C@H](c3ccc(Cl)cc3)[C@@H](c3ccccc3)NC23C(=O)Nc2ccc(Br)cc23)cc1 (stereo partly drawn) | 32.8%

SMILES | growth
O=c1[nH]c2ccc(Cl)cc2cc1CSc1nccc(-c2ccc(Cl)cc2)n1 | 60%
COc1cccc(/C=C/c2nc3ccccc3c(=O)n2CC(=O)Nc2ccc(Cl)cc2)c1 | 16%
CCCSc1nc(Nc2ccc(S(N)(=O)=O)cc2)c(C#N)c(-c2cc(OC)c(OC)c(OC)c2)n1 | 2.53% (active)
CC(/C=C1\SC(=S)N(CCCC(=O)NC(CC(C)C)C(=O)O)C1=O)=C\c1ccccc1 (stereo not drawn) | 64.4%
COc1ccc(/C=C/c2nc3ccccc3c(=O)n2CC(=O)Nc2ccc(Cl)cc2)cc1 | 79.5%
Cn1cc(-c2cc3nc(-c4cn(C)c5ncc(Br)cc45)cc(N)n3n2)c2cc(Cl)ccc21 | -87.8% (active)
Cn1cc(-c2cc(N)n3nc(-c4cn(C)c5ncccc45)cc3n2)c2cccnc21 | 89.2%
Cc1ccc([C@H]2C(C(=O)c3ccc(Cl)cc3)C3(N[C@@H]2c2ccccc2)C(=O)Nc2ccc(Cl)cc23)cc1 (stereo partly drawn) | 31.2%
O=C(Cn1c(/C=C/c2ccccc2)nc2ccccc2c1=O)Nc1ccc(Cl)cc1 | -24.6% (active)
CC12CC[C@@H]3[C@]4(C)COC(c5cn[nH]c5-c5cccc(Cl)c5)O[C@@H]4CC[C@@]3(C)[C@@H]1CC(C1=CCOC1=O)O2 (stereo partly drawn) | 16.4%
CCCCSc1nc(Nc2ccc(S(N)(=O)=O)cc2)c(C#N)c(-c2cc(OC)c(OC)c(OC)c2)n1 | 12.1%
CCOC(=O)/C=C/c1cccc2c1C(=O)NC(C)(c1cc3cc(Cl)ccc3oc1=O)N2 (stereo not drawn) | 11.7%
O=C(c1ccc(OCCN2CCOCC2)cc1)C1[C@H](c2ccc(Cl)cc2)[C@@H](c2ccccc2)NC12C(=O)Nc1ccc(Cl)cc12 (stereo partly drawn) | 19.1%
CC(C)c1sc(NC(=O)c2cc(NC(=O)c3cc(NC(=O)c4nccn4C)cn3C)cn2C)nc1C(=O)NCCCN(C)C | 98.1%
COc1c(F)ccc(C(=O)Nc2ccc3nc(NC(=O)C4CCCN(S(=O)(=O)c5ccc(Cl)cc5)C4)sc3c2)c1F (stereo not drawn) | 62.9%
O=C(N1c2ccccc2Sc2ccccc21)n1ccc2cccnc21 | 55.6%
Cn1cc(-c2cc(N)n3nc(-c4cn(C)c5ncc(Br)cc45)cc3n2)c2cc(Br)cnc21 | 45.8%
CC1=C(C#N)C2=NNCC(c3ccccc3)=NN2C(c2ccccc2)=C1 | 91.2%
C=C1CC[C@@H]2[C@]3(C)COC(c4cn[nH]c4-c4ccc(F)cc4)O[C@@H]3CC[C@@]2(C)[C@@H]1C/C=C1/C(=O)OCC1O (stereo partly drawn) | -80.4% (active)
